In PubChem BioAssay AID1490 (National Center for Advancing Translational Sciences (NCATS), 2009):
Screen size: about 310,000 compounds; about 11,000 (3.5%) were called active. Inconclusive results (about 4%) are left out. Only a selection was taken, and actives are over-represented in it overall. Values without a mark were called inactive. Calls follow the shape of the dose curve; as a rule, active = well fitted inhibition curve with a large enough effect; inconclusive = small, poorly fitted or top-dose-only effect, or another doubt; inactive = no such curve, though single readings can be large or run the other way.

target: 4'-phosphopantetheinyl transferase ffp (Bacillus subtilis) (UniProt Q9F4F7); assay: qHTS Assay for Inhibitors of Bacillus subtilis Sfp phosphopantetheinyl transferase (PPTase); conditions: Biochemical Sfp PPTase activity;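 also: the enzyme is Sfp with the accession as filed and its product quenches rhodamine fluorescence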;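 as to largest response in the series, negative = inhibition: 0% = enzyme reaction without inhibitor and -100% = no enzyme wells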
Method in brief: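 Step 1, compound plus 15 nM Sfp-PPTase, 15 min, room temperature. Step 2, add rhodamine-CoA (5 uM) and BHQ-2-YbbR (12.5 uM). Step 3, read 525/598 nm fluorescence at 0 and 30 min.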
Potency is read from the fitted curve at half-maximal effect.

| Structure (SMILES) | largest response in the series, negative = inhibition [%] | Potency |
| --- | --- | --- |
| O=C(Nc1cc(C(F)(F)F)ccc1Cl)c1cc(C2CC2)on1 | 15.4 |  |
| COc1ccc(OCC(=O)Nc2nnc(-c3ccco3)s2)cc1 | -15 |  |
| Cc1cc(SCc2c(F)cccc2Cl)nc(=O)[nH]1 | 1.28 |  |
| CCOC(=O)c1sc(NC(=O)c2sc(C)nc2C)nc1C | 11.7 |  |
| CCOc1ccccc1NC(=O)Cc1cccs1 | 13.9 |  |
| Cc1cccc(CNc2ccnc(-c3cccnc3)n2)c1 |  | 79.4 µM (active) |
| Cc1cc(F)ccc1N1CCC(N2CCN(C)C(CCO)C2)CC1 (stereo not drawn) | 6.62 |  |
| CCN(CC)S(=O)(=O)c1ccc(C(=O)N2CCN(C3=NS(=O)(=O)c4ccccc43)CC2)cc1 | 14.9 |  |
| CCc1ccc(OCC(=O)OC(C)C(=O)NC2CC2)cc1 (stereo not drawn) | 6.01 |  |
| Cc1ccccc1-c1nc(CS(=O)(=O)CC(=O)NC(C)c2ccccc2)c(C)o1 (stereo not drawn) | 1.96 |  |
| O=C(Nc1ccc(S(=O)(=O)Nc2nccs2)cc1)c1cccc(S(=O)(=O)N2CCOCC2)c1 | 10 |  |
| CC(C)C(=O)Nc1ccc(C(=O)NNC(=O)c2cccs2)cc1 | -14.7 |  |
| COc1ccccc1CCNC(=O)C1CCN(C(=O)/C=C/c2ccccc2)CC1 | -8.37 |  |
| Cc1ccc(N2CCN(C(=O)c3cccs3)CC2)c(C)c1 | -4.64 |  |
| COc1cccc(CN2CCN(Cc3ccc4cccc(F)c4n3)CC2CCO)c1 (stereo not drawn) | 13.8 |  |
| Cc1cccc(CSc2nc3c(c(=O)n2C)SCC3)c1 |  | 50.1 µM (active) |
| O=C(Nc1cccc([N+](=O)[O-])c1)Nc1ccc(Cl)cn1 | 13.8 |  |
| COc1cc(C(=S)N2CCOCC2)cc(OC)c1OC(=O)c1cc([N+](=O)[O-])cc([N+](=O)[O-])c1 | 4.17 |  |
| Fc1ccc(COc2cccc(-c3n[nH]c(=S)o3)c2)cc1 |  | 39.8 µM (active) |
| O=C(Nc1ccccc1N1CCOCC1)c1ccc(OCc2cscn2)cc1 | -1.59 |  |
| S=c1[nH]c2ccccc2c2ccccc12 |  | 50.1 µM (active) |
| CC(C)Sc1ncnc2c1cnn2-c1ccccc1 | -5.09 |  |
| O=C(CCn1nnc2ccccc21)OCC(=O)c1ccc([N+](=O)[O-])cc1 | 30.5 |  |
| Cc1c(C(=O)NC(C)C2CC3CCC2C3)cccc1[N+](=O)[O-] (stereo not drawn) | 6.2 |  |

| Structure (SMILES) | largest response in the series, negative = inhibition [%] | Potency |
| --- | --- | --- |
| COc1ccc(N2CCN(Cc3ccc(Br)s3)CC2)cc1 |  | 39.8 µM (active) |
| Cn1c(CCN2CCCC2)nc2cc(NS(=O)(=O)c3ccccc3)ccc21 | 1.01 |  |
| CC/C=C\C/C=C\C/C=C\C/C=C\C/C=C\C/C=C\CCC(=O)NC(C)C(=O)O (stereo not drawn) | -29.1 |  |
| COCCNC(=O)C1CCN(C(=O)C2CC(=O)N(c3ccc(C)cc3)C2)CC1 (stereo not drawn) | 10.9 |  |
| CN(Cc1ccco1)c1ncncc1-c1ccoc1 |  | 79.4 µM (active) |
| O=C(Nc1ccccc1Cl)Nc1cccc2cccnc12 | 2.31 |  |
| COC(=O)c1[nH]c2cccc(C)c2c1NC(=O)CN1CCCc2ccccc21 | -4.7 |  |
| O=C(CN1CCN(c2ccccc2)CC1)Nc1ccc(F)cc1 | 7.85 |  |
| C/C(=N\NC(=O)C(N)=O)c1ccc2c(c1)OCCO2 | -17.8 |  |
| Cc1nc(C)c(-c2csc(NCCc3ccccc3)n2)s1 |  | 50.1 µM (active) |
| CC(C)(C)NCCCOc1ccc(Cl)cc1C(C)(C)C |  | 50.1 µM (active) |
| CC(=O)c1cccc(NC(=O)C2CCN(C(=O)c3ccccc3Cl)CC2)c1 | -3.58 |  |
| COc1ccc(/C=N/NC(=O)c2cccc(C(F)(F)F)c2)cc1 | -22 |  |
| O=C(Cn1cc(/C=N/NC(=O)c2cccc(C(F)(F)F)c2)c2ccccc21)Nc1ccc(F)cc1 |  | 20 µM (active) |
| O=C1c2cccc3cc(Br)cc(c23)C(=O)N1Nc1ccccc1 | 9.09 |  |
| COc1cc(Cl)ccc1OCc1cc(C(=O)N2CC[C@@H]3CCCC[C@H]3C2)no1 | -14.4 |  |
| CCn1c(=O)c(=O)[nH]c2c(=O)oc3ccc(S(=O)(=O)Nc4ccc(OC)cc4)cc3c21 | 5.45 |  |
| C/C(=N/NC(=O)CSc1ccccn1)c1ccc([N+](=O)[O-])cc1 | 0.345 |  |
| Cc1ccc(OCC(=O)Nc2nnc(-c3ccco3)s2)cc1 |  | 79.4 µM (active) |
| CC(C)c1cc(C(=O)N/N=C/c2ccoc2)c(O)c(C(C)C)c1 | 13.5 |  |
| Cn1c(CC(=O)Nc2ccc(F)cc2)nnc1SCC(=O)NC1CCCCC1 | 16 |  |
| COc1ccc(-c2nc(SCC(=O)N3CCOCC3)n[nH]2)cc1 | 18.2 |  |
| O=C(Nc1ccc(Cl)cc1)c1cccc(OC(=S)N2CCOCC2)c1 | 5.61 |  |
| O=C(CN1C(=O)S/C(=C\c2ccccc2F)C1=O)NCCCn1ccnc1 | 16.3 |  |
